Laboratory results as given in PubChem BioAssay (NCI).
Compounds without any hit were thinned out: in the full panel of roughly 83,000, 20% have a hit.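 Treatment: one concentration, 48 hours, 96-well format. Scoring: percent growth, with anything below 10 considered active.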 Unmarked numbers belong to inactive results. Activity calls are given as the source filed them.

The molecules below were run on HL-60(TB) leukemia (assay: NCI-60 one-dose screen, 48 h (100 = growth as untreated, 0 = no growth, -100 = all killed)). Details: 10 µM unless noted.
In the case of `Cc1c(N(C)CS(=O)(=O)O)c(=O)n(-c2ccccc2)n1C`, the growth is reported as 96%. For `CC(C)C[C@H](NC(=O)[C@H](Cc1cccc2ccccc12)NS(=O)(=O)c1cccc2cccnc12)B(O)O`, the growth was -17.2% (active). With `NCCn1cc(-c2nc(-c3c[nH]c4ncccc34)cs2)c2cc(Br)ccc21` the growth was 51.1%. `NC(=O)Nc1ccc2ncnc(Nc3cccc(O)c3)c2c1` showed a growth of 105%. `O=C(Nc1ccc(-n2cc(-c3ccncc3)c(-c3ccc(O)c(Cl)c3)n2)cc1)c1ccc(Cl)c(Cl)c1` was tested, and the growth was 14.7%. With `Cc1nc2cc(Nc3nc(Nc4ccc(F)cc4)nc(-c4ccc(Cl)cc4)n3)ccc2n1Cc1ccccc1` the growth was -29.6% (active). Molecule `O=C(Nc1ccccc1)Nc1ncnc2c1ncn2-c1ccccc1` has a growth of 100%. With `O=C1c2cccc(NCCN=Cc3ccccc3O)c2C(=O)c2c(NCCN=Cc3ccccc3O)cccc21` the growth was 31.6%. `COc1cc2c(cc1OC)-c1ccc3cc4c(cc3c1N(CCCN(C)C)C2)OCO4` was tested, and the growth was 30.4%. `N#Cc1c(-c2ccccc2)cc(-c2ccccc2)n(CC(=O)NO)c1=O` was tested, and the growth was -56.3% (active). `CCOC(=O)Cn1c(=O)c2c(c3ccccc3n2C)n2nnc(-c3ccccc3)c12` was tested, and the growth was 109%. `COc1cc2c(c3c1c(=O)c1cccc(F)c1n3C)C=CC(C)(C)O2` was tested, and the growth was 100%. Molecule `O=C(Cn1cccc(Nc2ccccc2)c1=O)Nc1ccccc1` has a growth of 118%. Work on `CN1CCN(Cc2ccc(NC(=O)c3cncc(C#Cc4c(N)ncc5ccc(F)cc45)c3)cc2C(F)(F)F)CC1` yielded a growth of 17.4%. For `COc1cc2c(cc1O)CC[C@@H]1C2CC[C@@]2(C)C1CC[C@@H]2O` (some centres undefined), the growth was -3.13% (active). Molecule `COc1ccc2nc(Cl)c(/C=C3\CC(c4ccccc4)=NN(c4ccccc4)C3=O)cc2c1` has a growth of 99%. With `C=C[C@]1(C)C=C2CC[C@@H]3C(C)(C)C(=O)CC[C@@]3(C)[C@@H]2CC1` the growth was 101%. For `CS(=O)(=O)c1ccc(-n2nc(-c3ccc(Br)cc3)c3ccccc3c2=O)cc1`, the growth was 93.3%. In the case of `NC(=O)CC1(O)C=C(Br)C(=O)C(Br)=C1`, the growth is reported as -27.9% (active). `O=C(N=c1oc2ccccc2cc1-c1cc2ccccc2[nH]1)c1ccc(Cl)cc1` showed a growth of 26.2%. `N#C/C(=C/c1ccc(O)c([N+](=O)[O-])c1)c1nc(-c2ccc([N+](=O)[O-])cc2)cs1` gave a growth of 26.5%. Work on `CN1CCc2c(sc3nc4n(-c5ccc(Cl)cc5)c(=O)[nH]n4c(=O)c23)C1` yielded a growth of 89.3%. Work on `CCOC(=O)c1ccc(Nc2ncnc3c2cnn3-c2cccc(F)c2)cc1` yielded a growth of 109%. `C#CCCCCCCC[C@@H]1OC(=O)[C@H]([C@@H](C)CC)NC(=O)[C@H]([C@@H](C)CC)NC(=O)CC(=O)[C@@H]1C` was tested, and the growth was 103%. Molecule `O=C(/C=C/c1sc(Cl)nc1Cl)c1ccccc1` has a growth of 42.2%. Work on `Cn1cnc(-c2cc3nccc(Oc4ccc(NC(=S)NC(=O)Cc5ccccc5)cc4F)c3s2)c1` yielded a growth of 80%. Molecule `CC(C)(C)CC(C)(C)Nc1c(-c2c(O)c3ccccc3oc2=O)nc2c(Cl)cc(C(F)(F)F)cn12` has a growth of 90.9%. `OC1COC(OCc2ccccc2)C(O)C1O` (centres undefined) was tested, and the growth was 101%. In the case of `COC(=O)CCCCCN=Cc1c(O)c(O)c(C(C)C)c2cc(C)c(-c3c(C)cc4c(C(C)C)c(O)c(O)c(C=NCCCCCC(=O)OC)c4c3O)c(O)c12`, the growth is reported as 15.4%. For `C=CC(C)(O)CC/C=C(\CO)C(=O)OC1C(C)OC(O[C@](C)(C=C)CC/C=C(\CO)C(=O)O[C@H]2C[C@@]3(C(=O)OC4OC(CO)C(O)C(O)C4OC4OC(C)C(OC5OC(CO)C(O)C5O)C(OC5OC(CO)C(O)C(O)C5O)C4O)C(CC2(C)C)C2=CCC4[C@@]5(C)CC[C@H](OC6OC(COC7OC(C)C(O)C(O)C7OC7OCC(O)C(O)C7O)C(O)C(O)C6NC(C)=O)C(C)(C)C5CC[C@@]4(C)[C@]2(C)C[C@H]3O)C(O)C1O` (some centres undefined), the growth was -52.5% (active). `Cn1cc(CC2CC(=O)N(c3ccccc3)C2=O)sc1=NC(=O)c1ccccc1` (centres undefined) showed a growth of 114%. `COc1cc(/C=C/C(=O)c2c(C)oc3nc[nH]c(=O)c23)ccc1O` gave a growth of 117%. Work on `Cc1sc(NC(=O)c2ccc(C(C)(C)C)cc2)c(C(=O)O)c1C` yielded a growth of 45.2%. In the case of `COc1ccc(C(=O)COc2ccc(/C=C3\Oc4ccc(Cl)cc4C3=O)cc2)cc1`, the growth is reported as 16.5%.
